From PubChem
In the library only some 3.7% were active in any assay of this set; here they are far more common.
tim23-1 inh: growth inhibitors of tim23-1 mutant yeast. S. cerevisiae tim23-1 growth, BacTiter-Glo luminescence, 24 h. inhibition, % at 20 µM. 330,000 tested, 1.3% active;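 active = growth inhibition of the mutant yeast at or above 50%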;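 note: temperature-sensitive mutant grown at 25 °C; plate controls were DMSO-treated mutant yeast for no effect and medium wells lacking yeast for full effect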
tim10-1 inh: tim10-1 yeast growth inhibition. S. cerevisiae tim10-1 ts strain growth, BacTiter-Glo, 24 h. inhibition, % at 20 µM. 330,000 tested, 2.2% active. AID 463190;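 active = inhibition of at least 40%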;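 note: mutant grown at 25 °C; 0% = DMSO wells with yeast and 100% = wells holding no yeast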
PfHsp90 yeast 2: inhibits growth of yeast expressing Plasmodium falciparum Hsp90. 310,000 tested, 0.32% active. AID 504621. inhibition, % at 9.4 µM. S. cerevisiae expressing PfHsp90, BacTiter-Glo ATP, 48 h; yeast lacking PDR1 and PDR3 efflux regulators;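 active = every replicate shows inhibition above about 80%, whatever the replicate mean, limit read from the data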;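 note: 0% = DMSO neutral controls and 100% = 20 µM radicicol positive controls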
TIM10 inh: growth inhibitors of TIM10 yeast strain; inhibition, % at 10 µM; S. cerevisiae TIM10 strain growth, BacTiter-Glo luminescence, 24 h; AID 463195; 330,000 tested, 1.4% active;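 active = inhibition of 40% or more at the single tested concentration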;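 note: wild-type TIM10 isogenic control strain grown at permissive 25 °C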
Rce1 inhib: blocks yeast Ras-converting enzyme. yeast membranes, quenched prenylated peptide cleavage fluorescence. 290,000 tested, 0.27% active. Q03530. AID 2563. calls only;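 active = fall in fluorescence gain of 50% or more versus controls, with final raw signal at or below 3038400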;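 note: plate controls were neutral control wells for no effect and wells lacking membranes for full effect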
Target sequence (Q03530 whole entry, looked up): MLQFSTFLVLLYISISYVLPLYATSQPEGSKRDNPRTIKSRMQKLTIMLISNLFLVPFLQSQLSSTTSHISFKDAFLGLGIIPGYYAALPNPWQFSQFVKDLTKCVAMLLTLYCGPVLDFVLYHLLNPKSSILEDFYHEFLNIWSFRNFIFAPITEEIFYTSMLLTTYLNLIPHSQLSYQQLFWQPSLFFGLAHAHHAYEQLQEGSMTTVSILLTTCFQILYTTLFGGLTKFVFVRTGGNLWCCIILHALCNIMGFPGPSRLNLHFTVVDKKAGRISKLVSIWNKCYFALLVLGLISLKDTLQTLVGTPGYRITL
tim10 confirm: TIM10 yeast growth inhibition, confirmed; shares compounds with TIM10 inh; S. cerevisiae tim10 strain growth, BacTiter-Glo luminescence, 24 h; inhibition, % at 10 µM; 4,600 tested, 63% active; AID 463215;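 active = inhibition of yeast growth at or above a set limit in either of two replicates at 10 µM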;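 note: this counterscreen used the strain with wild-type TIM10; 0% = yeast with DMSO and 100% = medium wells lacking yeast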
Active calls of the source: *; i = inactive; x = no result shown.

SMILES	tim23-1 inh	tim10-1 inh	PfHsp90 yeast 2	TIM10 inh	Rce1 inhib	tim10 confirm
CCOc1ccc(C(=O)NCC(=O)N2CCCCCCC2)cc1	19	7	25	2	x	x
CCn1c(=O)c(C(=O)NCc2cccnc2)c(O)c2ccccc21	42	32	x	44*	i	33*
O=C(NCCCO)C(=O)NCc1ccncc1	14	-3	2	7	i	x
O=C(c1ccco1)N1CCN=C1SCc1cccc(F)c1	20	-10	5	96*	i	-3
O=C(Nc1ccc2c(c1)oc1ccccc12)c1ccncc1	42	0	-28	43*	i	40*
Cc1ccccc1C(=O)NC(=S)Nc1sc2c(c1C#N)CCCC2	21	21	x	24	i	x
CCOC(=O)c1ccc(COC(=O)c2nonc2N)cc1	18	14	-5	14	i	x
O=C(c1ccc(OC2CCN(CCO)CC2)cc1)N1CCCC1	2	4	10	0	x	x
CC(C)CC(=O)NC(=S)Nc1cccc(NC(=O)c2ccccc2)c1	30	30	-30	47*	i	33*
CC(CN1CCCCC1)OC(=O)c1ccco1 (stereo not given)	6	-10	8	-2	i	x
COc1ccccc1CNC(=S)NCCc1ccccc1	18	36	19	41*	i	17
Cc1ccc(CSc2nnc(-c3cccc(S(=O)(=O)N4CCOCC4)c3)n2CC(C)C)cc1	28	17	4	20	i	x
COc1cc(C(C(=O)NC2CCCCC2)N(C(=O)c2cnccn2)c2ccccc2)cc(OC)c1OC (stereo not given)	11	3	8	-11	i	x
NC(=O)Nc1ccc(C(=O)OCC(=O)N2CCc3ccccc3C2)cc1	0	-2	14	9	x	x
Cc1ccc(C(=O)Nc2ccc(S(=O)(=O)Nc3ncccn3)cc2)cc1[N+](=O)[O-]	12	-20	-37	-12	i	x
COc1ccc(-c2cc3c(nn2)-c2ccccc2C3=O)cc1	27	18	40	42*	x	45*
CS(=O)(=O)c1cccc(C(=O)OCC(=O)NCc2cccs2)c1	3	5	-6	72*	x	-8
CC(C)CN(C(=O)COC(=O)COc1ccc2c(c1)CCC2)c1c(N)n(Cc2ccccc2)c(=O)[nH]c1=O	-5	-9	-17	-4	i	x
Cc1cc([N+](=O)[O-])ccc1NC(=O)CSc1nncn1-c1ccccn1	13	-12	-6	6	i	x
CC(C)C(=O)Nc1sc2c(c1-c1nc3ccccc3[nH]1)CCCC2	19	25	-13	10	i	x
Cc1ccc(-c2noc(CSc3nnc(-c4ccncc4)n3-c3ccc(C)cc3)n2)cc1	40	38	-16	43*	i	39*
Cc1ccc2cc3cc(C(=O)N4CCCCC4C)oc3nc2c1 (stereo not given)	40	32	20	50*	i	-30
CSc1ccccc1NC(=O)CN(C)CC(=O)NCC(=O)Nc1ccc(F)cc1	-6	-9	-1	-4	i	x
O=C(NC(=S)N(CCCCO)C1CCCCC1)c1sc2ccccc2c1Cl	42	22	-35	43*	i	14
O=C(N/N=C/C=C\c1ccco1)c1ccccn1	16	3	-5	90*	i	2
SMILES	tim23-1 inh	tim10-1 inh	PfHsp90 yeast 2	TIM10 inh	Rce1 inhib	tim10 confirm
CCOc1cc(C(=O)N2CCC(CC3CC(c4cccc(Br)c4)=NO3)(C(=O)NCC3CCCCC3)CC2)cc(OCC)c1OCC (stereo not given)	0	-11	4	7	i	x
O=C1/C(=C\c2cccnc2)CCc2ccccc21	40	40	17	44*	i	40*
CC(=O)n1cc([C@H]2C=C(C(=O)N3CCN(Cc4ccccc4)CC3)O[C@@H](OCc3ccc(CO)cc3)C2)c2ccccc21	5	1	2	9	i	x
O=C(N1CCOCC1)C1(c2ccc(Cl)cc2)CCCC1	9	16	2	-13	i	x
CCn1cc([N+](=O)[O-])c(C(=O)N2N=C3/C(=C/c4cccs4)CCCC3C2c2cccs2)n1 (stereo not given)	27	33	x	41*	i	9
COc1ccc(Oc2ccc(/C=C/C(=O)c3ccc(O)cc3)cc2[N+](=O)[O-])cc1	49	31	-17	44*	i	39*
Cc1ccc(C)c(N(CC(=O)NC2CCCC2)C(=O)c2csnn2)c1	23	20	2	-6	i	x
COc1ccccc1NC(=O)Nc1ccc(Cc2ccncc2)cc1	36	32	x	44*	i	39*
CCc1n[nH]c(=S)n1/N=C/c1cc(Br)c(OC)cc1OC	28	32	28	53*	i	-15
O=C(CSc1ccc2ccccc2n1)N/N=C/c1ccccc1O	30	19	0	41*	i	10
Cc1[nH]c2ccccc2c1C(C#N)(C#N)C1C(=O)c2ccccc2C1=O	36	1	1	63*	i	78*
CCOC(=O)C1CC2CC(C1)CN(C(=O)C1CCCCC1)C2 (stereo not given)	22	23	8	1	i	x
Cc1ccccc1NS(=O)(=O)c1ccc(NC(=O)CSCc2ccc(Br)cc2)cc1	45	37	-23	41*	i	28
O=S(=O)(Nc1cccc2c1ccc1cccn12)c1cccs1	28	31	-29	45*	i	2
CCOC(=O)N1CCN(C(=O)CCS(=O)(=O)c2ccc3c(c2)CC(C)N3C(=O)CC)CC1 (stereo not given)	2	21	-19	14	i	x
CC(C(=O)N1CCCC1)N1CCN(S(=O)(=O)c2ccc(C(C)(C)C)cc2)CC1 (stereo not given)	7	19	x	11	x	x
Cc1cc(C)c(NC(=O)CN2C(=O)NC3(CCCCC3)C2=O)c(C)c1	7	13	15	0	i	x
COc1ccccc1N1C(=O)C=C(Sc2nc(C)cc(C)n2)C1=O	-11	10	x	42*	i	45*
O=C(Nc1ccccc1)Nc1cccc(Cl)c1Cl	40	20	31	45*	i	18
Cc1ccc(C2(C)NC(=O)N(CC(=O)NNC(=O)c3ccccc3F)C2=O)cc1 (stereo not given)	-4	-5	0	-1	x	x
CCc1ccc(O)c(N=Cc2cccc(C)c2O)c1	25	22	6	8	i	x
Nc1nnc(CSCc2ccc(Cl)cc2Cl)s1	11	29	-14	23	i	x
CC(OC(=O)CC1CCCCC1)C(=O)Nc1cccc(C#N)c1 (stereo not given)	23	20	x	10	i	x
O=c1oc(-c2ccc([N+](=O)[O-])cc2)nc2ccccc12	11	1	-22	29	i	x
COc1c[nH]n(C2CCCCC2)c(=O)c1=O	40	23	-4	40*	i	23
COc1ccc(NC(=S)NCCSc2ccc(C)cc2)c(OC)c1	44	25	1	46*	i	-15
O=C(CNS(=O)(=O)c1ccccc1)NCC(=O)N1CCCCC1	8	-12	14	1	i	x
